Screening results: PubChem, National Center for Advancing Translational Sciences (NCATS)
HT1080NT lethal = kills 2HG-producing HT-1080-NT fibrosarcoma cells. Potency, µM (top dose mostly 46.1 µM), for the others: at the top dose activity, negative = less viability, hits mostly cytotoxic. HT-1080-NT fibrosarcoma viability, CellTiter-Glo ATP luminescence, 48 h. hit rate 1.6% among 360,000. AID 686970;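 note: NT is the 2HG producing partner of a matched IDH1 knockdown line; 0% = DMSO-treated cells and -100% = media-only wells without cells; nearly all actives have a fitted effect of over 55% in size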
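HT-1080-NT fibrosarcoma cells (2HG-overproducing), 750 cells/well in RPMI with 5% FBS, dosed after 2 h and incubated 48 h at 37C. CellTiter-Glo luminescence normalized to DMSO and no-cell wells; concentration-response curves fitted and classed.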
TDP1 cell noCPT = qHTS for Inhibitors of human tyrosyl-DNA phosphodiesterase 1 (TDP1): qHTS in cells in absence of CPT | Potency, µM (titrated, usually from 46.2 µM), inactives show at the highest dose activity change, negative = growth inhibition, most hits filed as inhibitors | hit rate 15% among 420,000 | AID 686978, 2013 | DT40 Tdp1-/- hTDP1 cells, no CPT, ATP luminescence, 48 h; note: nearly all actives have a fitted effect of over 55% in size
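Chicken DT40 Tdp1-/- cells complemented with human TDP1, screened without camptothecin (DMSO vehicle only), 400 cells/well. Compounds pin-transferred, cells incubated at 37 °C for at least 48 hr. Growth read as ATP-dependent luminescence (CellTiter-Glo, 30 min at RT).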
HT1080 IDH1KD tx = toxicity to HT-1080 IDH1 knockdown cells (counter line). HT-1080 IDH1 knockdown viability, ATP luminescence, 48 h. Potency, µM (titrated, usually from 46.1 µM), for inactives: at the top dose activity, negative = toxicity, hits mostly cytotoxic. hit rate 2% among 360,000;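 note: 0% = DMSO wells and -100% = cell-free medium wells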
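HT-1080-IDH1KD cells (IDH1 knocked down), 750/well in RPMI with 5% FBS, treated with compound 48 h at 37 degrees C. Viability by CellTiter-Glo luminescence, normalised to DMSO and no-cell wells; concentration-response curves classed.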
KB-3-1 tox = kills parental KB-3-1 adenocarcinoma cells | Potency, µM (highest dose often 46.1 µM), usual class: cytotoxic | KB-3-1 viability, CellTiter-Glo ATP luminescence, 72 h | hit rate 1.4% among 400,000; note: nearly all actives have a fitted effect of over 60% in size
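Using CellTiter-Glo luminescence, growth of non-resistant KB-3-1 adenocarcinoma cells is assessed 72 h after pin-tool compound addition at 37 °C. Normalized responses across the concentration series yield fitted curves.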
DT40 TDP1 CPT = DT40-hTDP1 cell growth loss with CPT. Potency, µM (doses to about 46.2 µM), without a hit: at the top dose activity change, negative = growth inhibition, actives largely listed as inhibitors. chicken DT40 Tdp1-/-;hTDP1 cells + 20 nM CPT, ATP luminescence, 48 h. AID 686979. hit rate 12% among 420,000; note: nearly all actives have a fitted effect of over 55% in size
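Chicken DT40 Tdp1-/- cells complemented with human TDP1, 400 cells/well, exposed to compounds plus 20 nM camptothecin for at least 48 h at 37 C; viability read as ATP content by CellTiter-Glo luminescence.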
KB-V1 MDR tox = kills drug-selected multidrug resistant KB-V1 cells | AID 1347076 | hit rate 3.4% among 400,000 | Potency, µM (titrated, usually from 46.1 µM), actives largely listed as cytotoxic | KB-V1 MDR cells viability, CellTiter-Glo, 72 h; note: nearly all actives have a fitted effect of over 60% in size
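In this primary screen, KB-V1 cells overexpressing P-gp are incubated with library compounds (lowest to highest concentration) for 72 h at 37 degrees C before a luminescent ATP viability read.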
Active calls of the source: *; i = inactive; ? = inconclusive; . = no result shown; [ ] = dose if it differs, or a comment. In the library only some 19% were active in any assay of this set; here they are far more common. Calls come from the whole dose curve; as a rule, active = well fitted curve in the direction sought with a large enough effect; inconclusive = small, poorly fitted or top-dose-only effect, or another doubt; inactive = no such curve, though single readings can be large; an effect the other way counts as inactive or inconclusive. Unless noted, % is set by controls: 0 for no effect and ±100 for the full control effect; potency is the fitted concentration of half-maximal effect.

SMILES | HT1080NT lethal | TDP1 cell noCPT | HT1080 IDH1KD tx | KB-3-1 tox | DT40 TDP1 CPT | KB-V1 MDR tox
CCNC(=O)c1cc2c(c(-c3cccc(-c4cc5ccccc5o4)c3)n1)[C@H](CCO)N(C(=O)NC(C)C)C2 | ? | 9.2µM* | ? | ? | 21µM* | ?
Oc1ccc(N=Cc2ccc(O)c(O)c2)cc1 | -22% | ? | ? | ? | ? | ?
Cc1cccc(S(=O)Cc2ccc(C(=O)NC3CCCCCC3)o2)c1 (stereo not given) | . | ? | . | . | 12µM* | .
O=C(NCC(=O)N1CCN(Cc2c(F)cccc2Cl)CC1)c1cccs1 | 3% | ? | -7% | i | -18% | ?
CCOc1ccc(S(=O)(=O)Nc2cccc(-c3ccc(N4CCCCCC4)nn3)c2)cc1 | -17% | ? | 0% | i | ? | i
COc1ccc(NC(=O)c2ccc(OC)c(S(=O)(=O)N3CCCCC3C)c2)cn1 (stereo not given) | -13% | -24% | -28% | i | ? | i
Cc1cc(NC(=O)Cn2cc(C(F)(F)F)cc(Cl)c2=O)no1 | 7% | 8% | -1% | i | -9% | i
COc1cccc(CSc2nc3ccccc3[nH]2)c1 | 6% | ? | 6% | i | ? | i
O=C(O)C1CCN(C(=O)c2ccc(Cl)cc2)CC1 | 11% | 3% | 12% | i | 1% | i
Cc1ccc(S(=O)(=O)N2CCN(C(=O)c3sccc3-c3ccccc3)CC2)cc1 | -1% | 18µM* | 0% | i | ? | ?
CCCCc1nc2ccccc2c(=O)n1NC(=O)c1c(O)c2c(n(CC(C)C)c1=O)CCCC2 | 17% | 9.2µM* | 8% | 4.6µM* | 15µM* | 2.6µM*
CCC1CN(CCNC(=O)c2ccc(C#CC(C)(C)O)cc2)Cc2cc(OC)ccc2O1 (stereo not given) | . | ? | . | . | 4%[9.04 µM] | .
CCOc1ccc2c(c1)c(=O)c(S(=O)(=O)c1ccc(Cl)cc1)cn2Cc1ccccc1C | . | ? | . | i | ? | i
Cc1nc(SCC(=O)N2CCN(c3ccccn3)CC2)c(C#N)c(C)c1C | 8% | -7% | 7% | i | -3% | 7.3µM*
O=C(c1cccc(S(=O)(=O)N2CCOCC2)c1)N1CCN(c2ccccc2)CC1 | 6% | 13% | 11% | i | 9% | 18µM*
Clc1cccc(Cl)c1CON/C=N/c1ncnc2sccc12 | ? | 16µM* | -15% | i | 23µM* | i
Cc1ccc(CNC(=O)c2cc3c(=O)n4ccccc4nc3n(Cc3ccco3)c2=N)cc1 | -9% | 15µM* | -7% | i | 13µM* | i
CCCNC(=O)c1cccc(Cn2nc(C)c(Br)c2C)c1 | -16% | 21µM* | -16% | i | 16µM* | ?
COc1ccc(N2CC(NC(=O)/C=C\c3ccc4c(c3)OCO4)CC2=O)cc1OC (stereo not given) | . | -15% | . | i | 2% | i
COCCCNC(=O)C[C@@H]1C[C@@]2(C(=O)OC)CCCCC=C2N(Cc2ccc(Cl)cc2Cl)C1=O | -12% | 16µM* | -13% | i | ? | i
CCOC(=O)CNC(=O)C1CCCN(c2ncccn2)C1 (stereo not given) | -7% | -7% | 4% | i | 29µM* | i
Cc1ccc(OCC(=O)Nc2ccc3c(c2)C(=O)NC3=O)c(C)c1 | -3% | ? | 1% | i | ? | ?
